Screening results (PubChem BioAssay)
In the library only some 3.5% were active in any assay of this set; here they are far more common.
TEAD-YAP block: TEAD-YAP interaction inhibition, primary screen, TEAD-YAP interaction inhibitor project, luminescence, HEK-TIYL cells; inhibition, % at 9.12 µM; 640,000 tested, 1.4% active; TEAD-Gal4/YAP UAS-luciferase luminescence; in the data active means inhibition above about 32%;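 further: 0% = median of test compound wells and 100% = reference inhibitor wells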
FBW7 activator: FBW7 E3 ligase activators, primary screen, biochemical, AlphaScreen, human; AID 1259310, 2017; AlphaScreen FBW7–phospho-cyclin E peptide binding, activator screen; normalized activity (activation), % at 26.1 µM; 650,000 tested, 0.13% active; in the data active means normalized activity above about 1.9%;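 further: purified mutant Fbw7 with reduced substrate affinity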
GPR151 ag: activators of human GPR151, primary screen, cell-based, PathHunter beta-arrestin, luminescence; activation, % at 11.2 µM; AID 1508602, 2020; 650,000 tested, 1% active; PathHunter beta-arrestin GPR151 cells; in the data active means activation above about 4.9%;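 further: 0% = median of compound wells and 100% = cells with positive control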
MITF primary: MITF inhibitors, primary screen, biochemical, AlphaScreen, human; Microphthalmia-associated transcription factor (Homo sapiens), O75030; AlphaScreen MITF homodimerization, bead proximity signal; inhibition, % at 2.6 µM; 650,000 tested, 0.91% active; AID 1259374, 2018; in the data active means inhibition above about 50%;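 further: 0% = vehicle wells with protein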
Target sequence (O75030 whole entry, looked up): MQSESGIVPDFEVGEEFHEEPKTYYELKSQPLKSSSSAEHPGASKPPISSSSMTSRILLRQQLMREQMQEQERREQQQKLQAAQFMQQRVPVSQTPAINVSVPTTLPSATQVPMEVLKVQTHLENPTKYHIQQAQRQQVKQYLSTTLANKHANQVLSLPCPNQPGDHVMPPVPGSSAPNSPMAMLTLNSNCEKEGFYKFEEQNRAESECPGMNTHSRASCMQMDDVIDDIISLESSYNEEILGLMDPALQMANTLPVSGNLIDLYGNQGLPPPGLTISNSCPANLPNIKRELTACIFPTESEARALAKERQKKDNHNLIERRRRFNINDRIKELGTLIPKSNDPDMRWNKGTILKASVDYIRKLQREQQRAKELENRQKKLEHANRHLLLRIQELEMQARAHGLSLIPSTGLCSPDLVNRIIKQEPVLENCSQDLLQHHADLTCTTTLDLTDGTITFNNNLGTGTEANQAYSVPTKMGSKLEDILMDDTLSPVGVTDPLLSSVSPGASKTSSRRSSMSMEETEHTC
An asterisk follows results filed as active.

SMILES | TEAD-YAP block | FBW7 activator | GPR151 ag | MITF primary
CCOC(=O)C1CCCN(c2c(NCCCc3ccccc3)c(=O)c2=O)C1 (configuration not stated) | -13 | 0 | 0 | 6
O=C(O)/C=C/c1cccc(-c2cnn3c(N4CCC[C@H]4CO)ccnc23)c1 | 50* | -1 | -3 | -3
O=C(COc1ccccc1)NC(c1ccccc1)c1cc(Cl)c2cccnc2c1O (configuration not stated) | -5 | 0 | -1 | 0
COc1cc(/C=N/O)ccc1OCc1cccc(C(=O)O)c1 | 94* | 0 | -9 | 0
CCN(CC)CCn1c2ccccc2n2cc(-c3ccc(Br)cc3)nc12 | -3 | 3.6* | -2 | -13
COc1ccc(-c2cc(=O)c3cc(O)ccc3o2)cc1 | 43* | 0 | -3 | 9
CCn1c2ccccc2c2cnc(N=CN(C)C)c(C#N)c21 | 42* | 0 | 0 | 6
CCC(=O)NC(c1ccco1)c1ccc2cccnc2c1O (configuration not stated) | 27 | -2 | -2 | 70*
COc1cccc(-c2csc(N3CCN(CC(=O)Nc4ccc(F)cc4)CC3)n2)c1 | 0 | 0 | 2 | 31
O=C(Nc1ccc(Cl)cn1)c1ccc(N2C(=O)c3ccc([N+](=O)[O-])cc3C2=O)cc1 | -60 | 0 | 0 | -10
O=C(Nc1ccnc2ccccc12)c1ccc(Br)cc1 | 60* | 1 | 0 | 2
C=CCn1c(CNC(=O)c2ccco2)nnc1SCC(=O)c1cccc([N+](=O)[O-])c1 | 17 | 0 | 1 | 6
CCOc1ccc2nc(N3CCN(S(=O)(=O)c4ccccc4)CC3)sc2c1 | 13 | 0 | 0 | 2
O=C(NCc1cccc(Oc2ccc(F)cc2)c1)c1ccccn1 | 54* | 0 | 0 | -3
FC(F)(F)c1cccc(CNc2nc(N3CCOCC3)nc3nc[nH]c23)c1 | -4 | 0 | -2 | 0
CC(=O)Nc1ccc(NC(=O)Cn2cnc3c(cnn3C(C)(C)C)c2=O)cc1 | 2 | 4.0* | 0 | 18
CCOC(=O)c1[nH]c(C)c(C(=O)Nc2ccccc2OCC)c1C | 58* | 0 | 0 | -9
O=C1NN(c2ccccc2)C(=O)/C1=C\c1ccc(-c2ccc([N+](=O)[O-])cc2)o1 | -10 | 0 | -1 | 5
COc1ccccc1Nc1ccc(NC(=O)COc2ccc(C#N)cc2)cc1 | 3 | 0 | 1 | 4
COc1ccccc1CNC(=O)c1cc(S(=O)(=O)N2CCCC(C)C2)ccc1F (configuration not stated) | 0 | 0 | 0 | 3
Cc1ccc(/C=C2\CC/C(=C\c3ccc(C)o3)C2=O)o1 | 9 | 0 | -1 | 58*
CN(Cc1ccccc1)C(=O)C1=CC(c2cccs2)=NS(=O)(=O)N1C | -1 | 0 | 0 | -2
COc1ccc2oc(=O)cc(CN3CCCCC3)c2c1 | 5 | 0 | 0 | 10
O=C(N/N=C/c1ccc(O)c(O)c1)c1cccc(N/N=C/c2ccc(O)c(O)c2)c1 | -27 | 0 | -2 | 105*
Cc1ccc(C)c(CN2CCN3C(=O)[C@H](CCCCN)NC(=O)[C@H]3C2)c1 | -3 | 0 | 1 | -12
SMILES | TEAD-YAP block | FBW7 activator | GPR151 ag | MITF primary
Cc1ccc(Nc2nc(-c3ccccn3)cs2)cc1 | 55* | -1 | -4 | -5
O=C(/C=C/Nc1cccc(Br)c1)c1cccs1 | -55 | 0 | -1 | -10
O=C(NC1CC1)c1ccc(-c2nc(NCCc3ccc(O)cc3)c3ncn(-c4ccsc4)c3n2)cc1 | 58* | 0 | 1 | 6
Cc1ccsc1-c1nc(CSCC(=O)N2CCCC2)c(C)o1 | 46* | 0 | 0 | -3
COc1cccc(C2=NC(C(C)C)NC(c3cc(Br)ccc3O)C2)c1 (configuration not stated) | 35* | 0 | 0 | -11
CCOC(=O)C(CC)/C(C)=N\NC(=O)c1ccccc1O (configuration not stated) | 59* | -1 | 1 | 0
O=C(Nc1ccc(Cc2ccncc2)cc1)c1ccc(Br)cc1 | 39* | 0 | 3 | 6
O=C(CSCc1cccc(F)c1)N1CCN(c2ccccc2F)CC1 | -58 | 0 | 0 | 10
COc1ccc(-c2[nH]nc3nc(-c4ccc(N5CCN(C)CC5)nc4)ccc23)cc1OC | -44 | 1 | 1 | 20
N#Cc1c(C(F)(F)F)cc(-c2cccs2)nc1SCC(=O)O | 9 | 0 | 0 | 6
CCOC(=O)c1c(NC(=O)c2ccccc2F)sc2c1CCCC2 | -1 | 0 | 2 | -10
O=C(N/N=C/c1cccc(O)c1)C1C2CCCCC21 (configuration not stated) | 60* | 0 | -1 | -4
Cc1ccc(CCNC(=O)CS(=O)Cc2nc(-c3ccc(C)cc3)oc2C)cc1 (configuration not stated) | 10 | 0 | 2 | 26
CCOc1cc(C#N)c(NC(=O)c2cccnc2)cc1OCC | 55* | 0 | 1 | -1
c1cc2c(cc1-c1cnc3ccc(NC4CCOCC4)nn13)OCO2 | 54* | 0 | 0 | -28
O=C(N/N=C/c1ccc([N+](=O)[O-])s1)c1ccc(F)cc1 | 45* | 0 | 1 | -7
O=C(NC1c2ccccc2-c2ccccc21)c1cccc([N+](=O)[O-])c1 | 54* | 0 | -1 | -2
C1=CC2CC1CC2CN1CCN(C2CCCCC2)CC1 (configuration not stated) | 7 | 0 | 0 | 48
COc1ccc(C)cc1Cn1c(-c2nonc2N)nc2ccccc21 | 53* | 0 | 0 | 0
NNC(=O)/C(=C\c1ccccc1)NC(=O)c1ccccc1 | 7 | 0 | 1 | -1
CC(=O)N1C(=S)NC(=O)/C1=C/c1cc2cc(C)ccc2nc1N1CCOCC1 | 38* | 0 | 1 | -1
O=c1[nH]c(CCl)nc2sc(-c3ccccc3)cc12 | 33* | 0 | -2 | 5
N=C1c2ccccc2C(=O)C1c1ccccc1 (configuration not stated) | -33 | 0 | 0 | 65*
Cc1nnc(SCC(=O)c2cc(C)n(Cc3cccs3)c2C)s1 | 62* | 0 | 1 | 2
CCN(CC)S(=O)(=O)c1ccc(C(=O)Nc2nc(-c3ccc(C)cc3C)cs2)cc1 | 7 | 0 | -2 | -2
OC[C@@H]1CCCN1c1ccnc2c(-c3ccc4ccccc4c3)cnn12 | 60* | 0 | -3 | -10
COCCNC(=O)C1CCCN1C(=O)Nc1ccc(C)cc1 (configuration not stated) | -3 | 0 | -1 | -1
O=C(COc1ccccc1[N+](=O)[O-])Nc1ccccc1Cl | -49 | 0 | 0 | 18
Cc1ccc(-c2nc(-c3cccs3)no2)cc1[N+](=O)[O-] | -21 | 0 | -1 | 2
